# Hits are enriched below; roughly 19% of the tested compounds scored in any of these assays.
# Gal4-VP16 FLuc: counter-screen for ROR gamma inhibitors: Gal4-VP16 reporter. actives 3.5% (n = 310,000). Drosophila S2 Gal4-VP16 UAS-luciferase, luminescence, 20 h. Potency, µM (highest dose often 53.6 µM), for the others: at the highest dose activity, negative = inhibition, actives largely listed as inhibitors;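 note: Gal4-VP16 expression switched on by copper sulfate through the metallothionein promoter; nearly all actives have a fitted effect of over 50% in size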
# TDP1 block: inhibitors of human tyrosyl-DNA phosphodiesterase TDP1. recombinant TDP1, AlphaScreen DNA substrate cleavage. Potency, µM (highest dose often 130 µM), inactives show top-dose activity change, negative = inhibition, most hits filed as inhibitors. actives 0.28% (n = 350,000); note: nearly all actives have a fitted effect of over 40% in size
#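 Steps: enzyme plus compound, 15 min RT; add biotin/phosphotyrosine-FITC oligonucleotide (15 nM final), react 5 min; add donor/acceptor beads (10 ug/ml final), 10 min; read AlphaScreen. Tdp1 at 1 nM final.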
# DT40 TDP1 CPT: growth inhibition of DT40 Tdp1-/-;hTDP1 cells with camptothecin (screen for TDP1 inhibitors) | Potency, µM (doses to about 46.2 µM), for inactives: top-dose activity change, negative = growth inhibition, hits mostly inhibitors | chicken DT40 Tdp1-/-;hTDP1 cells + 20 nM CPT, ATP luminescence, 48 h | actives 12% (n = 420,000); note: nearly all actives have a fitted effect of over 55% in size
#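 Chicken DT40 Tdp1-/- cells stably complemented with human TDP1 were seeded at 400 cells/well in medium containing 20 nM camptothecin, exposed to pin-transferred compounds, and grown at 37 °C for at least 48 hr. Viability was read as ATP luminescence.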
# RORg inh: inhibitors of mouse ROR gamma transcriptional activity | P51450 | Drosophila S2 Gal4-RORgamma UAS-luciferase reporter, 20 h | Potency, µM (highest dose often 53.6 µM), without a hit: top-dose activity change, negative = inhibition, usual class: inhibitors | actives 5.4% (n = 310,000); note: nearly all actives have a fitted effect of over 60% in size
# Target sequence (P51450 whole entry, looked up, the tested form may be a part): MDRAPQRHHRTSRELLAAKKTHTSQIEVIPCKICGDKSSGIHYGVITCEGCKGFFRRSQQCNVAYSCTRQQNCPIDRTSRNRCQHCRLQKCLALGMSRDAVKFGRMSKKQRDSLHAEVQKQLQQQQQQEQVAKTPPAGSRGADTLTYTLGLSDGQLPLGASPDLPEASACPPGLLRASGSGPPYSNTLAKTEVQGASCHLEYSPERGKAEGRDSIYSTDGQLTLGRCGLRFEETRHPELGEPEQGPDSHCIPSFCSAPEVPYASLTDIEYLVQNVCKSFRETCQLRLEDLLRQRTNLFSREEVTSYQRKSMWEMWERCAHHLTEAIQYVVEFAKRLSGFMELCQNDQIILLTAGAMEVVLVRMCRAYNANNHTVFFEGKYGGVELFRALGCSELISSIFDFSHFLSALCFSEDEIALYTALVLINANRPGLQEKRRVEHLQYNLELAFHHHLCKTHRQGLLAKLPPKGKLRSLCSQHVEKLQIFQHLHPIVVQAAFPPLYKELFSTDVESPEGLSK
#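 Luminescence from a UAS-regulated Photinus luciferase reporter in stably transfected Drosophila Schneider cells is measured; decreased signal marks ROR gamma inhibition. Fusion expression is induced by 700 uM copper sulfate for 20 hr.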
# DT40 TDP1 no CPT: qHTS for Inhibitors of human tyrosyl-DNA phosphodiesterase 1 (TDP1): qHTS in cells in absence of CPT; actives 15% (n = 420,000); Potency, µM (titrated, usually from 46.2 µM), for inactives: top-dose activity change, negative = growth inhibition, actives largely listed as inhibitors; DT40 Tdp1-/- hTDP1 cells, no CPT, ATP luminescence, 48 h; note: nearly all actives have a fitted effect of over 55% in size
#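 DT40 Tdp1-/-;hTDP1 cells, no CPT (DMSO vehicle only), 400 cells/well; compounds pin-transferred; ≥48 hr, 37 °C; CellTiter-Glo 30 min RT dark, luminescence read.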
# Numbers without * were called inactive; ? = inconclusive; / = no result given; [ ] = remark or other dose. Calls come from the whole dose curve; as a rule, active = well fitted curve in the direction sought with a large enough effect; inconclusive = small, poorly fitted or top-dose-only effect, or another doubt; inactive = no such curve, though single readings can be large; an effect the other way counts as inactive or inconclusive. % is set by controls: 0 for no effect and ±100 for the full control effect; potency is the fitted concentration of half-maximal effect.
SMILES,Gal4-VP16 FLuc,TDP1 block,DT40 TDP1 CPT,RORg inh,DT40 TDP1 no CPT
O=C(C1CCN(S(=O)(=O)c2ccc(Br)s2)CC1)N1CCc2ccccc21,14%,-1%,?,36%,?
CC(C)(C)OC(=O)NCCCCCc1cn([C@@H](CO)C(=O)NCCCCCCCCCCC(=O)N2CCN(C(=O)OC(C)(C)C)CC2)nn1,/,4%,2.6µM*,/,2.3µM*
O=C(Nc1ccc([N+](=O)[O-])cc1)NN1CCCCCC1,/,/,23µM*,/,15µM*
CNc1nc(SCC(=O)Nc2ccc(Cl)c(Cl)c2)nc(N2CCOCC2)n1,?,2%[56.1 µM],?,-43%,?
CCn1nc(C)cc1C(=O)Sc1ccc(Cl)cc1Cl,-6%,/,3.7µM*,?,3.7µM*
CCN(CC(=O)N1CCCC1)S(=O)(=O)c1ccc2ccccc2c1,-1%,/,-24%,1%,-14%
O=C(Cc1ccccc1)Nc1c(C(=O)N2CCN(c3ccc(F)cc3)CC2)oc2ccccc12,/,2%,16µM*,/,26µM*
CCn1nc(C)c(CCN(C)C(=O)Nc2ccc(C)c(Cl)c2)c1C,/,1%,?,/,?
CN(CCc1ccccc1)C(=O)c1ccc(NC(=O)Cc2ccc(NC(=O)C3CCN(S(=O)(=O)c4cccc([N+](=O)[O-])c4)CC3)cc2)cc1,/,/,?,/,9.2µM*
COc1cccc(CC(=O)OC(C)C(=O)NCc2ccc3c(c2)OCO3)c1 (configuration not stated),/,0%[0.505 µM],-14%,/,-12%
CCOC(=O)N1CCN(Cc2nc3c(c(=O)n(C)c(=O)n3C)n2Cc2cccc(C)c2)CC1,0%,6%,-35%,1%,?
CCOC(=O)[C@]12CCC=C1N(CCC1=CCCCC1)C(=O)[C@H](CC(=O)NCc1ccc(OC)c(OC)c1)C2,/,/,?,/,-29%
CCOc1ccc(S(=O)(=O)/N=C(/Nc2ccc(S(N)(=O)=O)cc2)c2ccccc2)cc1,/,0%,?,/,?
COc1cc(NC(=S)Nc2ccc(OC(F)F)cc2)cc(OC)c1,?,6%,-16%,10µM*,-8%
CCN1CCN(C(=O)CCN2C(=O)c3ccccc3S2(=O)=O)CC1,/,/,1%,/,3%
c1ccc2nccnc2c1,/,/,0.79µM*,/,1.1µM*
O=C(NCCC(F)(F)F)C1Cc2c(-c3ccccc3Oc3ccccc3)ccnc2O1 (configuration not stated),/,/,-55%,/,?
CCOC(=O)C1CCN(c2ncnc3nc[nH]c23)CC1,-3%,3%,-1%,-13%,-26%
COCc1cc(=O)n2[nH]cc(-c3ccccc3)c2n1,10µM*,/,?,13µM*,?
CC(/C=C/C=C/c1ccccc1)=N\NC(=O)c1cccnc1,3.2µM*,6%,-9%,2.8µM*,?
CN(C)c1ccc(C=C(c2nnnn2-c2ccccc2)c2nnnn2-c2ccccc2)cc1,-1%,-5%,21µM*,1%,16µM*
O=C1NC(=O)C(CC(=O)N(Cc2cccs2)C2(C(=O)NC3CCCC3)CCCCC2)N1 (configuration not stated),-10%,-1%,-15%,8%,?
COc1ccc(Cl)cc1C(=O)NNC(=O)COC(=O)CC(NC(C)=O)c1ccccc1 (configuration not stated),/,1%,8%,/,-18%
O=C(Cc1cccc([N+](=O)[O-])c1)Nc1ccccc1,/,/,5%,/,2%
COc1ccc(NC(=O)C23CC4CC(CC(Cl)(C4)C2)C3)cc1S(=O)(=O)N1CCOCC1,/,0%,-22%,/,?

# Source: PubChem BioAssay (National Center for Advancing Translational Sciences (NCATS))
